# According to PubChem BioAssay (NCI):
# This is part of a sample that, as a whole, favours compounds with a hit. Of some 83,000 tested, about 20% had one in any assay.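 Step 1: grow cells in 96-well plates. Step 2: add test compound at a single concentration. Step 3: incubate 48 h. Step 4: record percent growth.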 Active and inactive are the calls of the source. How the source made its calls: active means growth percent below 10; inactive means the rest.
# System: LOX IMVI melanoma
# Assay: NCI-60 one-dose screen, 48 h (100 = growth as untreated, 0 = no growth, -100 = all killed)
# Details: 10 µM unless noted
row,SMILES,growth
1,O=C(Nc1ccc2c(c1)C(=O)c1ccccc1-2)c1ccccc1,73.2% (inactive)
2,COc1ccc(CNC(=O)c2c(C)n([O-])c3ccc(OC)cc3[n+]2=O)cc1,101% (inactive)
3,N#CC(C#N)C(C#N)C#N,104% (inactive)
4,CC[N+](CCCCCCCCCC[N+](CC)(c1ccccn1)c1ccccn1)(c1ccccn1)c1ccccn1,-54.4% (active)
5,CCCCCCCSc1ncnc2[nH]ncc12,65.9% (inactive)
6,CC(C)N(Cc1ccccc1)c1c(S)ssc1=S,10.1% (inactive)
7,O=C(NCCNC(=O)Oc1cccc2ccccc12)Oc1cccc2ccccc12,81.9% (inactive)
8,Cc1[nH]c(=O)[nH]c(=O)c1CCSSCCc1c(C)[nH]c(=O)[nH]c1=O,97.8% (inactive)
9,COc1cnc2c(c1)C(=O)c1c-2n(CCCN2CCCC2)c(=O)c2cc(F)ccc12,-69.7% (active)
10,CSc1nc(-c2ccc(O)cc2O)c2c(=O)[nH]c(Nc3ccc(S(=O)(=O)Nc4nc(C)cc(C)n4)cc3)nc2n1,99% (inactive)
11,O=C1/C(=C/c2ccc(F)cc2)Cc2ccccc21,103% (inactive)
12,CC[n+]1c(/C=C/c2ccc(N3CCCC3)cc2)cccc1/C=C/c1ccc(N2CCCC2)cc1,-76.5% (active)
13,ICCC(c1ccccc1)(c1ccccc1)c1ccccc1,16.3% (inactive)
14,O=C(CSc1nnc(-c2cc(-c3ccccc3)nc3ccccc23)o1)c1ccc(Br)cc1,101% (inactive)
15,O=c1[nH]c(SCc2ccccc2)nc2nc(Nc3ccc(NC(=S)Nc4ccccc4)cc3)nc(-c3ccc(O)cc3O)c12,98% (inactive)
16,Cc1cc(Cl)ccc1Nc1nc(C(F)(F)F)ccc1C(=O)N/N=C/c1ccc(Cl)cc1,0.0613% (active)
17,Cc1sc2nc3c4ccccc4c(NCCCN(C)C)nn3c(=O)c2c1C,-39% (active)

row,SMILES,growth
1,C[C@H](C(=O)N[C@@H](Cc1ccc(-c2ccccc2)cc1)C(=O)NC1CC(C)(C)NC(C)(C)C1)c1ccc(-c2ccccc2)c(F)c1,-85.3% (active)
2,Cc1csc(C#Cc2cncc(O)c2)n1,116% (inactive)
3,CN[C@@H]1C(OC2[C@H](O[C@H]3[C@H](O)[C@@H](O)[C@H](N=C(N)N)[C@@H](O)[C@@H]3N=C(N)N)OC(C)[C@]2(O)CO)OC(CO)C(O)C1O (stereo partly specified),104% (inactive)
4,COCCOCCOCCOCCOc1ccc2c(c1)C(=O)c1nc3ncccc3c(=O)n1-2,-87.7% (active)
5,N#CC1c2ccccc2C=CN1C(=O)N(c1ccccc1)c1ccccc1 (stereo unspecified),35.6% (inactive)
6,Nc1ccc2c(c1)C(=O)c1cc(Cl)c(Cl)cc1-2,86% (inactive)
7,COc1ccc2c(c1)C(=Nc1cc(OC)c(OC)c(OC)c1)C(=O)N2,81.6% (inactive)
8,CN(C)CCCN=c1cc2c(=O)n(CCCN(C)C)c(=O)c3c(NCCCN(C)C)cc4c(O)n(CCCN(C)C)c(=O)c1c4c3-2,-42.3% (active)
9,COc1ccc(-c2cnc(SCC(=O)Nc3ccc(-c4nc5ccccc5s4)cc3)n2-c2ccc(OC)cc2)cc1,95.2% (inactive)
10,O=c1[nH]cc(Nc2cc(Cl)c3nonc3c2[N+](=O)[O-])c(=O)[nH]1,95% (inactive)
11,CCOC(=O)Nc1cc(-c2ccc(C)c(NS(C)(=O)=O)c2)nn2c(C)nnc12,-22.7% (active)
12,NS(=O)(=O)c1cc2c(cc1Cl)NC=NS2(=O)=O,99.6% (inactive)
13,c1ccc(-c2n(Cc3ccc4ccccc4c3)cc[n+]2Cc2ccc3ccccc3c2)cc1,-92.5% (active)
14,Nc1nc(Nc2ccccc2SSc2ccccc2Nc2nc(N)nc(-c3cccc(Cl)c3)n2)nc(-c2cccc(Cl)c2)n1,61.7% (inactive)
15,CC1CN(CC(O)c2ccc(Br)cc2)CCO1 (stereo unspecified),107% (inactive)
16,CC[C@@H](C)/C=C(C)/C=C/C(=O)c1c(O)c(-c2ccc(O)cc2)cn(OC2CC(=O)CCC(C)OC(=O)CC2O)c1=O (stereo partly specified),2.2% (active)
17,COc1cc(/C=C2\SC(N3CCCCC3)=NC2=O)ccc1OCCCCCCOc1ccc(/C=C2\SC(N3CCCCC3)=NC2=O)cc1OC,-44.7% (active)

# System: SK-MEL-28 melanoma
# Assay: as above
# Details: 10 µM unless noted
row,SMILES,growth
1,COc1cc(-c2nnc(-c3nc(-c4cc(OC)c(OC)c(OC)c4)n4ccccc34)o2)ccc1N,97.8% (inactive)
2,O=C(Nc1ccc2c(c1)C(=O)c1ccccc1-2)c1ccccc1,105% (inactive)
3,COc1ccc(CNC(=O)c2c(C)n([O-])c3ccc(OC)cc3[n+]2=O)cc1,108% (inactive)
4,N#CC(C#N)C(C#N)C#N,110% (inactive)
5,CC[N+](CCCCCCCCCC[N+](CC)(c1ccccn1)c1ccccn1)(c1ccccn1)c1ccccn1,15.1% (inactive)
6,CCCCCCCSc1ncnc2[nH]ncc12,106% (inactive)
7,CC(C)N(Cc1ccccc1)c1c(S)ssc1=S,21.8% (inactive)
8,O=C(NCCNC(=O)Oc1cccc2ccccc12)Oc1cccc2ccccc12,128% (inactive)
9,Cc1[nH]c(=O)[nH]c(=O)c1CCSSCCc1c(C)[nH]c(=O)[nH]c1=O,114% (inactive)
10,CC(C)N(Cc1ccccc1)c1c(Cl)ssc1=O,101% (inactive)
11,COc1cnc2c(c1)C(=O)c1c-2n(CCCN2CCCC2)c(=O)c2cc(F)ccc12,27.4% (inactive)
12,CSc1nc(-c2ccc(O)cc2O)c2c(=O)[nH]c(Nc3ccc(S(=O)(=O)Nc4nc(C)cc(C)n4)cc3)nc2n1,97.8% (inactive)
13,c1ccc(COc2ccc(Nc3ncnc4c3cnn4-c3ccccc3)cc2)cc1,96% (inactive)
14,O=C1/C(=C/c2ccc(F)cc2)Cc2ccccc21,105% (inactive)
15,CC[n+]1c(/C=C/c2ccc(N3CCCC3)cc2)cccc1/C=C/c1ccc(N2CCCC2)cc1,-93.6% (active)
16,ICCC(c1ccccc1)(c1ccccc1)c1ccccc1,-70% (active)
17,O=C(CSc1nnc(-c2cc(-c3ccccc3)nc3ccccc23)o1)c1ccc(Br)cc1,113% (inactive)
18,O=c1[nH]c(SCc2ccccc2)nc2nc(Nc3ccc(NC(=S)Nc4ccccc4)cc3)nc(-c3ccc(O)cc3O)c12,94.3% (inactive)
19,Cc1cc(Cl)ccc1Nc1nc(C(F)(F)F)ccc1C(=O)N/N=C/c1ccc(Cl)cc1,20.9% (inactive)

row,SMILES,growth
1,Cc1sc2nc3c4ccccc4c(NCCCN(C)C)nn3c(=O)c2c1C,-87.5% (active)
2,C[C@H](C(=O)N[C@@H](Cc1ccc(-c2ccccc2)cc1)C(=O)NC1CC(C)(C)NC(C)(C)C1)c1ccc(-c2ccccc2)c(F)c1,-77.7% (active)
3,Cc1csc(C#Cc2cncc(O)c2)n1,111% (inactive)
4,CN[C@@H]1C(OC2[C@H](O[C@H]3[C@H](O)[C@@H](O)[C@H](N=C(N)N)[C@@H](O)[C@@H]3N=C(N)N)OC(C)[C@]2(O)CO)OC(CO)C(O)C1O (stereo partly specified),104% (inactive)
5,N#CC1c2ccccc2C=CN1C(=O)N(c1ccccc1)c1ccccc1 (stereo unspecified),67% (inactive)
6,Nc1ccc2c(c1)C(=O)c1cc(Cl)c(Cl)cc1-2,122% (inactive)
7,COc1ccc2c(c1)C(=Nc1cc(OC)c(OC)c(OC)c1)C(=O)N2,90.2% (inactive)
8,CN(C)CCCN=c1cc2c(=O)n(CCCN(C)C)c(=O)c3c(NCCCN(C)C)cc4c(O)n(CCCN(C)C)c(=O)c1c4c3-2,-48.6% (active)
9,COc1ccc(-c2cnc(SCC(=O)Nc3ccc(-c4nc5ccccc5s4)cc3)n2-c2ccc(OC)cc2)cc1,120% (inactive)
10,O=c1[nH]cc(Nc2cc(Cl)c3nonc3c2[N+](=O)[O-])c(=O)[nH]1,83.2% (inactive)
11,CCOC(=O)Nc1cc(-c2ccc(C)c(NS(C)(=O)=O)c2)nn2c(C)nnc12,14.3% (inactive)
12,NS(=O)(=O)c1cc2c(cc1Cl)NC=NS2(=O)=O,108% (inactive)
13,c1ccc(-c2n(Cc3ccc4ccccc4c3)cc[n+]2Cc2ccc3ccccc3c2)cc1,-84.2% (active)
14,Nc1nc(Nc2ccccc2SSc2ccccc2Nc2nc(N)nc(-c3cccc(Cl)c3)n2)nc(-c2cccc(Cl)c2)n1,102% (inactive)
15,CC1CN(CC(O)c2ccc(Br)cc2)CCO1 (stereo unspecified),119% (inactive)
16,CC[C@@H](C)/C=C(C)/C=C/C(=O)c1c(O)c(-c2ccc(O)cc2)cn(OC2CC(=O)CCC(C)OC(=O)CC2O)c1=O (stereo partly specified),34% (inactive)
17,COc1cc(/C=C2\SC(N3CCCCC3)=NC2=O)ccc1OCCCCCCOc1ccc(/C=C2\SC(N3CCCCC3)=NC2=O)cc1OC,12.7% (inactive)
18,CCCCCCCCN(CCO)CCCCCCCC,101% (inactive)
